Myeloid diff 2: promotes myeloid progenitor differentiation | ER-HoxA9 myeloid progenitors, lysozyme-GFP differentiation, flow cytometry | calls only at 10 µM | actives 1% (n = 360,000) | AID 624256;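 active = normalized GFP-positive differentiation at or above the plate's own cutoff, the solvent-only control mean plus 3 SD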;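 also: cells exposed to compound for four days before flow analysis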
Exocytosis inh: blocks lytic granule exocytosis. TALL-104 LAMP-1 surface exposure, flow cytometry; cells stimulated with thapsigargin and PMA. inhibition, % at 10 µM. actives 0.66% (n = 360,000). AID 651702;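 active = inhibition above about 55%, limit read from the data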
ABCB6 inh 2: inhibitors of human ABC transporter ABCB6 | Q9NP58 | K562-ABCB6 porphyrin accumulation, flow cytometry, 1 h; active compounds read low | fluorescence ratio to DMSO, % at 10 µM | actives 0.19% (n = 360,000);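 active = fluorescence ratio to DMSO below 75%, the collection mean minus 3 SD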;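 also: signal is porphyrin accumulated inside mitochondria; 100% equals median channel fluorescence of DMSO control wells; lower ratio means ABCB6 inhibition with less porphyrin fluorescence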
Target sequence (Q9NP58 whole entry, looked up): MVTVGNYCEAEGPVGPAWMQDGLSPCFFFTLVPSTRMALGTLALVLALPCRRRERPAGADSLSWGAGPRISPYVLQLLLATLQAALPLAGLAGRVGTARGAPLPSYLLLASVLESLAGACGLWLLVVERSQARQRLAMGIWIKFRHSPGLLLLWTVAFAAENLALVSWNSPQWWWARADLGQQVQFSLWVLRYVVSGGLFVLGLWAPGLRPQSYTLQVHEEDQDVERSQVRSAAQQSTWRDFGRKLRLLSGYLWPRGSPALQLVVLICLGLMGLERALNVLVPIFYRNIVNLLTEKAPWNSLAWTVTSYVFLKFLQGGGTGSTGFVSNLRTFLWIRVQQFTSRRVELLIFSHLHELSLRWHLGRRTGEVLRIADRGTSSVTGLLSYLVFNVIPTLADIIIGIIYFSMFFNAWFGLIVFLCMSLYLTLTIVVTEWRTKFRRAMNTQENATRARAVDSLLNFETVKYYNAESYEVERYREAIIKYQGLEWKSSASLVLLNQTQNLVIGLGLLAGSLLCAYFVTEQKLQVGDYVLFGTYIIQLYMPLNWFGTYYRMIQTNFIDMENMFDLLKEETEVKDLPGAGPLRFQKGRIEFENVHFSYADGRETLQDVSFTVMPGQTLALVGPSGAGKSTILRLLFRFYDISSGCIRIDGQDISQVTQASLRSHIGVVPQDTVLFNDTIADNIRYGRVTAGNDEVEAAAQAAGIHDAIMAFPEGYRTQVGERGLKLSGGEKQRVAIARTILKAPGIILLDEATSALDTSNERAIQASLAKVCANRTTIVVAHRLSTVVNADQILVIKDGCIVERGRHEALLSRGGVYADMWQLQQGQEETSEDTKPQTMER
Myeloid diff: promotes myeloid progenitor differentiation; shares compounds with Myeloid diff 2; ER-HoxA9 myeloid progenitors, GFP/Mac1 double-positive flow; calls only; actives 2% (n = 2,300);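 active = share of green or green-and-red cells above 9 and 9% in run 1 or 4 and 3% in run 2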
GFP autofluor: compound fluorescence in myeloid differentiation counter-screen. actives 7.4% (n = 2,300). shares compounds with Myeloid diff 2. fluorescence response, % (test concentration not listed). ER-HoxA9 myeloid progenitors, no estrogen, GFP autofluorescence flow cytometry; vehicle wells 0%, positive control 100%. AID 651707;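 active = over 5% cells positive for green fluorescent reporter, or over 2% positive for both it and APC stain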;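 also: range taken on the double positive population between DMSO and positive control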
* marks the source's active call; other numbers are inactive results; i = inactive; ? = inconclusive; nt = no result shown; + = active, no number. Only some compounds are listed: those with a hit (about 1.8% of all), similar ones and a draw of the others.

SMILES | Myeloid diff 2 | Exocytosis inh | ABCB6 inh 2 | Myeloid diff | GFP autofluor
CC[C@@]1(C(=O)OC)N[C@H](CN(C)C(=O)COC)[C@@H]2C(=O)N(Cc3ccccc3)C(=O)[C@@H]21 | + | -2 | 94 | i | 7.3*
O=C(Nc1nc2ccccc2s1)C1CCCO1 (stereo unspecified) | i | -4 | 91 | nt | nt
CC1CN(c2sc(S(C)(=O)=O)nc2S(=O)(=O)c2ccc(Cl)cc2)CC(C)O1 (stereo unspecified) | i | 0 | 100 | i | 0
C=CCN1C(=O)C(Cc2ccc(C)cc2)S/C1=N/N=C/c1ccco1 (stereo unspecified) | nt | 6 | 102 | i | 1
O=C(O)c1ccccc1C(=O)NCc1ccc2c(c1)OCO2 | nt | -2 | 92 | nt | nt
C1=C(c2ccccc2)Nc2ncnn2C1c1ccccc1 (stereo unspecified) | i | -5 | 97 | nt | nt
CCOC(=O)c1ccc2c(c1)n(CC)c(/C=C/N(C)c1ccccc1)[n+]2CC | i | 0 | 92 | nt | nt
c1ccc(C2=Nn3c(nnc3-c3ccccn3)SC2)cc1 | i | -2 | 93 | i | 0
O=C(C[n+]1cccc2ccccc21)c1ccc(Br)cc1 | + | -3 | 213 | i | 1
COc1ccc(-c2nc3ccc(Br)cn3c2CC(C)(C)C)cc1OC | i | 0 | 100 | nt | nt
O=C(CCNC(=O)c1ccc(Br)cc1)NC1CCCc2ccccc21 (stereo unspecified) | + | -6 | 89 | + | 0
CCn1c(=NC(=O)CS(=O)(=O)c2ccc(C)cc2)sc2cccc(OC)c21 | i | 8 | 95 | i | 0
CN1c2ccccc2C(C)(C)C12C=Cc1cc(O)ccc1O2 (stereo unspecified) | + | 4 | 511 | i | 53*
C[C@@H]1CN([C@H](C)CO)C(=O)c2cc(Br)cnc2O[C@@H]1CN(C)C(=O)Nc1ccccc1 | i | 4 | 95 | nt | nt
COc1cc(C(=O)NCC(c2ccco2)N2CCCC2)ccc1OCc1ccc(Cl)cc1Cl (stereo unspecified) | + | 11 | 98 | i | 4
FC(F)C(F)(F)Oc1cccc(Nc2nccn3c(-c4cccc5ccccc45)cnc23)c1 | i | -7 | 97 | nt | nt
Cc1ccc(C(=O)Nc2sc3c(c2C(=O)NCc2ccco2)CCCC3)cc1 | i | 1 | 96 | nt | nt
N#C/C(=C\Nc1ccc2cn[nH]c2c1)c1nc(-c2ccccc2)cs1 | i | -2 | 182 | nt | nt
COc1cccc(CNCCc2c[nH]c3ccccc23)c1OCc1ccc(F)cc1 | i | 31 | 94 | nt | nt
Cc1ccc(C(=O)NNC(=O)C2CCN(c3nccc(C)n3)CC2)cc1 | i | 6 | 93 | nt | nt
NS(=O)(=O)c1ccc(NC(=O)CN2CCCc3ccccc32)cc1 | + | -1 | 99 | i | 0
CCC(c1nnnn1C(C)(C)C)N1CCN(C/C=C/c2ccccc2)CC1 (stereo unspecified) | i | -1 | 103 | nt | nt
Cc1ccc(C)c2[nH]c(=O)c(C(c3nnnn3C(C)(C)C)N3CC=C(c4ccc(F)cc4)CC3)cc12 (stereo unspecified) | + | -5 | 96 | i | 1
COc1cccc(N=C(N)N=C(N)N)c1 | + | 5 | 92 | i | 0
Cn1c(=N)n(CC(=O)C(C)(C)C)c2ccccc21 | i | -1 | 107 | i | 1
SMILES | Myeloid diff 2 | Exocytosis inh | ABCB6 inh 2 | Myeloid diff | GFP autofluor
O=C(Nc1nccs1)C1CCCN(S(=O)(=O)c2cccc3cccnc23)C1 (stereo unspecified) | i | 5 | 101 | i | 0
Cc1oc(-c2ccccc2F)nc1CS(=O)(=O)CC(=O)NCCN(C)C1CCCCC1 | i | -1 | 98 | i | 0
COc1ccc(S(=O)(=O)N2CCCCC2)cc1NC(=O)CCNC(=O)c1ccco1 | i | -9 | 92 | nt | nt
Cc1c(C(=O)c2ccc([N+](=O)[O-])cc2)c(=O)n(C)c(=O)n1C | i | 2 | 93 | nt | nt
C=CCn1c(Cc2cccs2)nnc1SCC(=O)NC1CC1 | i | -12 | 101 | nt | nt
Cc1ccc2nc(NC(=O)C3CCN(C(=O)c4ccc(F)cc4)CC3)sc2c1 | i | 1 | 103 | nt | nt
COc1ccc2c(c1)OC[C@H]1[C@H]2N2C(=O)CN(CCc3c[nH]c4ccccc34)C(=O)[C@@]2(C)[C@H]1c1ccccc1 | i | -4 | 98 | nt | nt
O=C(CSc1nnnn1Cc1ccccc1)Nc1ccccc1 | i | -1 | 99 | nt | nt
COC(=O)C[C@H]1CC[C@@H](NS(=O)(=O)c2ccc(C)cc2)[C@@H](CO)O1 | i | -1 | nt | nt | nt
OC1(CN2CCOCC2)C2CN3CCN(C2)CC1(c1ccccc1)C3 (stereo unspecified) | + | 1 | 95 | i | 0
O=C(c1ccco1)N1CCCC(c2nc3c(nnn3Cc3ccccc3)c(=O)[nH]2)C1 (stereo unspecified) | i | 5 | 99 | nt | nt
COCCn1nnnc1CN1CCN2CCCC2C1 (stereo unspecified) | + | 2 | 96 | i | 0
COC(=O)c1cc(-n2cccc2)ccc1N1CCOCC1 | i | 0 | 98 | nt | nt
Brc1ccccc1OCCNCc1ccccc1 | i | -1 | 99 | nt | nt
COc1ccc(CC(=O)Nc2ccc(-c3cn4ccccc4n3)cc2)cc1 | ? | -1 | 90 | nt | nt
Cc1c(C(=O)N(Cc2ccccc2)C(C)C)cnn1-c1ccccc1 | i | -5 | 92 | nt | nt
CCCCC[C@@H](C)N1C[C@@H](COCc2ccccc2)Oc2cc(N3CC[C@H](O)C3)ccc2S1(=O)=O | i | -4 | 93 | nt | nt
O=C(O)CSc1nnc(-c2ccc(Cl)cc2Cl)n1Cc1ccccc1 | i | -4 | 89 | nt | nt
CSc1cccc(NC(=S)N(CCCN2CCCC2)Cc2cccs2)c1 | i | 1 | 97 | nt | nt
OCC[C@@H]1C[C@H](O)[C@@H](O)[C@@]2(OCCc3cc(Cl)ccc32)O1 | i | 2 | 91 | nt | nt
Cn1nccc1C(=O)Nc1sc2c(c1C#N)CCCC2 | i | 4 | 91 | nt | nt
COc1ccccc1C(=O)Nc1c2c(nn1-c1ccc(Cl)cc1)CS(=O)(=O)C2 | ? | 2 | 100 | nt | nt
Cc1nc2ccccc2n1-c1ccccc1 | i | 1 | 93 | nt | nt
Clc1ccc(C2=Nc3cc(Cl)ccc3OC2)cc1 | i | -1 | 103 | nt | nt
CCCCN(C(=O)C1=NN(c2ccccc2)C(=O)CC1)c1c(N)n(CC(C)C)c(=O)[nH]c1=O | i | 4 | 98 | nt | nt
CN(C(=O)c1cccc(NC(=O)Cc2cccc(NC(=O)C3CCCN(C(=O)c4ccccc4)C3)c2)c1)C1CCC1 (stereo unspecified) | i | 2 | 94 | nt | nt
CCN(C(=O)CN1CCCCC1)c1c(N)n(Cc2ccccc2)c(=O)[nH]c1=O | i | -4 | 94 | nt | nt
CC(=O)C1=NN(c2ccccc2)C2(S1)S/C(=C\c1ccccc1)C(=O)N2c1ccccc1 (stereo unspecified) | i | -1 | 98 | nt | nt

Assay outcomes deposited in PubChem BioAssay by NMMLSC.
